Giardia FBPA inh-1: blocks Giardia fructose-bisphosphate aldolase activity. A8B2U2. purified Giardia FBPA. Potency, µM (doses to about 59.6 µM), for the others: at the top dose activity, negative = inhibition, actives largely listed as inhibitors. 0.71% of 290,000 active; note: % is set by controls: 0 for no effect and ±100 for the full control effect; nearly all actives have a fitted effect of over 55% in size
Target sequence (A8B2U2 whole entry, looked up): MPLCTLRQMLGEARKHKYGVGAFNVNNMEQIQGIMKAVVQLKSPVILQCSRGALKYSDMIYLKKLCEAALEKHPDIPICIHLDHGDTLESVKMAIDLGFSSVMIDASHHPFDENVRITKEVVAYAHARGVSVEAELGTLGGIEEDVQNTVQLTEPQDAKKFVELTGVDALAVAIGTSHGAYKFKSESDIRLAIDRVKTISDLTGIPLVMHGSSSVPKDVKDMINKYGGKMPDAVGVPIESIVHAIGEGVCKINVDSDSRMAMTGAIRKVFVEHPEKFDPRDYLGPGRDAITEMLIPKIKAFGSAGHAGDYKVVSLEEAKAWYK
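Giardia FBPA (40 nM reagent) was preincubated 10 min at RT with compound (up to 57.5 uM final), then substrate plus GAPDH/TPI/NAD/arsenate coupling system with diaphorase/resazurin was added; resorufin fluorescence (525/598 nm) was read after 20 min.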
AmpC detergent: AmpC beta-lactamase inhibition with detergent present | AmpC hydrolysis of nitrocefin, absorbance 480 nm, 0.01% Triton | P00811 | AID 485294 | Potency, µM (top dose mostly 114 µM), inactives show at the highest dose activity change, negative = inhibition, most hits filed as inhibitors | 0.041% of 370,000 active;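 note: 0% = no-compound wells and -100% = no-enzyme wells; nearly all actives have a fitted effect of over 25% in size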
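AmpC (5.3 nM in the dispensed reagent) in 20 mM phosphate pH 7.0 with 0.01% (detergent screen) or 0.0001% Triton X-100 was preincubated with compounds for 15 min at room temperature. Nitrocefin was then added from an 800 uM solution, and hydrolysis was followed at 480 nm.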
AmpC no deterg: inhibitors of E. coli AmpC beta-lactamase without detergent | P00811 | AmpC nitrocefin hydrolysis, absorbance 480 nm, 0.0001% Triton | Potency, µM (series often up to 57.1 µM), for the others: at the top dose activity change, negative = inhibition, most hits filed as inhibitors | 0.52% of 330,000 active | AID 485341;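 note: plate controls were no compound for no effect and no enzyme for full effect; nearly all actives have a fitted effect of over 20% in size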
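20 mM phosphate pH 7.0 + 0.01% (detergent screen) or 0.0001% Triton X-100; 5.3 nM AmpC reagent; cpd preinc 15 min RT; nitrocefin (800 uM stock) to start; A480 q20 s × 4 min; Activity was normalised to no-enzyme and no-compound control wells.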
SARS PLP yeast: blocks SARS-CoV papain-like protease in a yeast assay. 0.19% of 330,000 active. Potency, µM (top dose mostly 32.9 µM), without a hit: at the top dose activity, positive = growth rescue, most hits filed as activators. AID 485353. S. cerevisiae expressing SARS-CoV PLpro, growth rescue; calls by dose curve; note: 0% is about no effect; nearly all actives have a fitted effect of over 55% in size
Giardia growth: blocks growth of Giardia lamblia trophozoites; 5% of 1,500 active; shares compounds with Giardia FBPA inh-1; Potency, µM (titrated, usually from 57.5 µM), without a hit: at the top dose activity change, negative = inhibition, actives largely listed as inhibitors; Giardia lamblia trophozoite growth inhibition;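 note: trophozoites exposed to compound for 48 h at 37 °C; % is set by controls: 0 for no effect and ±100 for the full control effect; nearly all actives have a fitted effect of over 70% in size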
Mammal cell tox: counter-screen for Giardia aldolase inhibitors: mammalian cell toxicity. 4% of 1,500 active. AID 2786. Potency, µM (series often up to 57.5 µM), for the others: top-dose viability change, negative = toxicity, hits mostly inhibitors. shares compounds with Giardia FBPA inh-1. mammalian cell viability counter-screen, qHTS;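 note: Chinese hamster ovary cells used as mammalian cytotoxicity surrogate; viability measured as cellular ATP by luminescence; compound exposure lasted 48 h before reading; % is set by controls: 0 for no effect and ±100 for the full control effect; nearly all actives have a fitted effect of over 60% in size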
Giardia FBPA inh-2: confirmation of Giardia fructose-bisphosphate aldolase inhibitors | shares compounds with Giardia FBPA inh-1 | purified Giardia aldolase enzyme activity, qHTS | Potency, µM (top dose mostly 57.5 µM), for inactives: at the highest dose activity change, negative = inhibition, most hits filed as inhibitors | 5% of 1,500 active; note: % is set by controls: 0 for no effect and ±100 for the full control effect; nearly all actives have a fitted effect of over 45% in size
Rabbit FBPA inh: rabbit FBP aldolase inhibition by Giardia aldolase hits | shares compounds with Giardia FBPA inh-1 | Rabbit muscle FBPA enzyme inhibition, selectivity counter-screen | Potency, µM (titrated, usually from 57.5 µM), without a hit: at the highest dose activity, negative = inhibition, most hits filed as inhibitors | 4% of 1,500 active | AID 2794; note: % is set by controls: 0 for no effect and ±100 for the full control effect; nearly all actives have a fitted effect of over 60% in size
GAPDH coupling: counter-screen for Giardia aldolase inhibitors: GAPDH coupling enzyme | shares compounds with Giardia FBPA inh-1 | GAPDH coupling enzyme counterscreen, biochemical, qHTS | Potency, µM (doses to about 57.5 µM), without a hit: at the highest dose activity change, negative = inhibition, usual class: inhibitors | 6% of 1,500 active | AID 2795; note: % is set by controls: 0 for no effect and ±100 for the full control effect; nearly all actives have a fitted effect of over 55% in size
The depositor's hits bear a star; ? = inconclusive; nt = not tested or not shown; [ ] = remark or other dose. Most compounds without a hit are left out; they make up all but 1.1% or so of the library. Unless noted, calls come from the whole dose curve; as a rule, active = well fitted curve in the direction sought with a large enough effect; inconclusive = small, poorly fitted or top-dose-only effect, or another doubt; inactive = no such curve, though single readings can be large; an effect the other way counts as inactive or inconclusive. Potency is the fitted concentration of half-maximal effect.

SMILES | Giardia FBPA inh-1 | AmpC detergent | AmpC no deterg | SARS PLP yeast | Giardia growth | Mammal cell tox | Giardia FBPA inh-2 | Rabbit FBPA inh | GAPDH coupling
Fc1ccccc1CN1CCN(c2ncccn2)CC1 | 25µM* | ? | -2% | 3% | 25% | 13% | 5% | 0% | -18%
c1ccc2c(c1)OCCOCCOCCOCCO2 | 2% | nt | nt | nt | nt | nt | nt | nt | nt
CCN(CC(=O)Nc1ccccc1OC)CC(=O)Nc1ccccc1-c1ccccc1 | 18µM* | -3% | 86% | 0% | 28% | -23% | 4% | -3% | 16%
COc1ccc(C2C3C=CCC(c4cccc(-c5ccc(N(C)C)cc5)c4)C3C(=O)N2Cc2ccccc2)cc1Cl (configuration not stated) | -1% | nt | nt | nt | nt | nt | nt | nt | nt
NNC(=S)NCc1ccco1 | 18µM* | 0% | -42% | 0% | -5%[10.4 µM] | 0% | 2% | 13% | 4%
Nc1ncnc2c1ncn2[C@@H]1O[C@H](C(=O)N2CCN(CC(=O)Nc3cccc4c3CNC4=O)CC2)[C@@H](O)[C@H]1O | -21% | nt | nt | nt | nt | nt | nt | nt | nt
CCNC(=O)c1c(NC(=O)C2COc3ccccc3O2)sc2c1CCCC2 (configuration not stated) | 3% | ? | -10% | 5% | nt | nt | nt | nt | nt
N#C/C(=C(/O)COC(=O)c1ccc(O)cc1)c1nc2ccccc2[nH]1 | 10µM* | 3% | -36% | -1% | -15% | 1% | -7% | 2% | 3%
COc1ccc(-c2ccc(-c3nc4c(c(=O)[nH]c(=O)n4Cc4ccccc4)n3C)o2)c([N+](=O)[O-])c1 | ? | 4% | -2% | -8% | nt | nt | nt | nt | nt
CC(C)CC(OC(=O)c1ccco1)C(=O)NC1CCCC1 (configuration not stated) | nt | -9% | 10% | 1% | nt | nt | nt | nt | nt
CCc1ccc(NC(=O)CSc2nc3ncccc3[nH]2)cc1 | nt | 15% | nt | nt | nt | nt | nt | nt | nt
Cn1c(=O)c2c(nc(NN=C3CCCC3)n2C)n(C)c1=O | 16µM* | 3% | 0% | -2% | 11% | -4% | -12% | 2% | -4%
Cn1c(=O)c2c([nH]c(=S)n2Cc2ccc(Cl)cc2)n(C)c1=O | 8.9µM* | -7% | -19% | -6% | -1%[38.3 µM] | -19% | -5% | -11% | -2%
CC(CN1CCCC1)OC(=O)c1ccc(Cl)cc1Cl (configuration not stated) | 16µM* | -6% | -10% | -3% | 18% | -10% | 0% | -1% | -19%
Cc1ccc(C2CC(c3ccccc3C)n3nc(N)nc3N2)cc1 (configuration not stated) | 5% | ? | 16% | -14% | nt | nt | nt | nt | nt
CC(C)C[C@H](NC(=O)[C@H](C)NC(=O)CNC(=O)[C@H](CCCCN)NC(=O)[C@H](CCCN=C(N)N)NC(=O)[C@H](C)NC(=O)[C@H](Cc1ccccc1)NC(=O)[C@@H](N)CCCN=C(N)N)C(=O)N[C@@H](CCCN=C(N)N)C(=O)N[C@@H](CCC(N)=O)C(=O)N[C@@H](CCCCN)C(=O)N[C@@H](CC(N)=O)C(=O)N[C@H](C(N)=O)C(C)C | 5% | nt | nt | nt | nt | nt | nt | nt | nt
Cc1nnc2n(-c3ccccc3)c(=O)c3c4c(sc3n12)CCCC4 | 5% | -18% | -2% | 3% | nt | nt | nt | nt | nt
Cc1ccc(/C=N/Nc2cn[nH]c(=O)n2)o1 | 18µM* | -3% | -33% | 0% | 11%[10.4 µM] | 4% | -7% | 0% | -2%
O=c1nc(N/N=C/c2ccccn2)cn[nH]1 | 0.71µM* | 5% | -16% | -25% | -25%[38.3 µM] | ? | 8% | -9% | -6%
COc1ccc(C)cc1NC(=O)C(NCC(O)c1ccccc1)c1ccccc1 (configuration not stated) | 13µM* | -6% | -4% | 0% | 21% | 11% | 4% | 1% | 0%

Assay outcomes deposited in PubChem BioAssay by National Center for Advancing Translational Sciences (NCATS).
